# Screening data deposited in PubChem by National Center for Advancing Translational Sciences (NCATS).
# The list is not random: actives were taken first. Their share in the collection is about 2.4%.
# D2 antag: HTS Assay for Allosteric Antagonists of the Human D2 Dopamine Receptor: Primary Screen for Antagonists; 340,000 tested, 2% active; HEK293 TREx D2 cells, calcium flux, dopamine EC80; inhibition, % at 10 µM; D(2) dopamine receptor (Homo sapiens), P14416; AID 485344, 2010; in the data active = inhibition above about 30%; inactive = below that, where a call was filed; note: 0% is about no effect
# Target sequence (P14416 whole entry, looked up): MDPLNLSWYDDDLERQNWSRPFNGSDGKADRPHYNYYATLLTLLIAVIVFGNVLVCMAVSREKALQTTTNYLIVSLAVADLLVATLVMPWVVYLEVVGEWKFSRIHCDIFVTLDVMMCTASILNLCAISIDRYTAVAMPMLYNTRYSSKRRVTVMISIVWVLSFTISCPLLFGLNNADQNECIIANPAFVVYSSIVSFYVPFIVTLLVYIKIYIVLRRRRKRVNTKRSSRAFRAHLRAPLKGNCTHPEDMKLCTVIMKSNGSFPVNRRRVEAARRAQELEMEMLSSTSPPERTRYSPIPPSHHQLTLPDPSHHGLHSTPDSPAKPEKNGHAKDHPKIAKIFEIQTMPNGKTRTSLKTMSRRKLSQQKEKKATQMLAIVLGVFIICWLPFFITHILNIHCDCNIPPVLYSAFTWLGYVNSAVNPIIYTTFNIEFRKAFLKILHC
#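 Tetracycline-induced HEK293 TREx cells expressing D2 receptor forced-coupled to calcium signalling, loaded with no-wash calcium dye. Compounds added and calcium flux read 180 s, then dopamine added at EC80 and read a further 180 s.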
# D2 ag-1: HTS Assay for Allosteric Agonists of the Human D2 Dopamine Receptor: Primary Screen for Agonists. HEK293 T-REx D2 cells, calcium flux agonist mode. activation, % at 2 µM. 340,000 tested, 0.53% active. AID 485358, 2010;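 active = activation over 3 SD above normal in the single-dose calcium agonist read, cut at about 30% in these data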; note: 0% is about no effect
#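 Tetracycline-induced HEK293 T-REx cells with force-coupled D2 receptor, plated overnight at 30 C, loaded with no-wash calcium dye. After a 10 s baseline, compound was pin-added and calcium flux read kinetically for 180 s; calcium rises flagged agonists.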
# D2 PAM-1: HTS Assay for Positive Allosteric Modulators of the Human D2 Dopamine Receptor: Primary Screen for Potentiators; HEK293 T-REx D2, calcium flux, EC20 dopamine potentiation; 340,000 tested, 0.34% active; potentiation, % at 10 µM;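 active = potentiation over 3 SD above the plate norm, cut at about 30% in these data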; note: 0% is about no effect
#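 Tetracycline-induced HEK293 T-REx cells force-coupled to calcium signalling expressed D2; compounds were pin-added after a 10 s baseline, read kinetically 180 s, then an EC20 dopamine challenge followed with a further 180 s calcium read.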
# D2 PAM-2: Beta-Arrestin HTS for Positive Allosteric Modulators of the Human D2 Dopamine Receptor: Potentiators; D(2) dopamine receptor (Homo sapiens), P14416; 360,000 tested, 0.23% active; potentiation, % (concentration not given with the values); DiscoveRx D2 beta-arrestin cells, luminescence, 90 min; 100% = 57 uM dopamine signal; in the data active = potentiation above about 50%; inconclusive = mostly about 30% to 49%
#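 PathHunter D2 cells, attached overnight at 37 deg C, received compound in DMSO plus dopamine at EC20 (50 nM final) for 90 min at 37 deg C. Beta-arrestin recruitment was read as luminescence after 1 h with detection reagent at ambient temperature.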
# D2 ag-2: Beta-Arrestin HTS for Positive Allosteric Modulators of the Human D2 Dopamine Receptor: Agonists | DiscoveRx PathHunter D2 beta-arrestin, luminescence, 90 min; 100% = 57 uM dopamine signal | 360,000 tested, 0.084% active | activation, % (concentration not given with the values) | D(2) dopamine receptor (Homo sapiens), P14416 | AID 624465, 2012; in the data active = activation above about 40%; inconclusive = between about 15% and that limit
#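 DiscoveRx PathHunter D2 beta-arrestin cells (2,100/well) attached overnight, then compound-stimulated 90 min at 37 C in HBSS/10 mM HEPES/0.1% Tween-20 buffer; beta-galactosidase complementation read by luminescence after 1 h at ambient temperature. Dopamine 57 uM final (EC100) as control.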
# * = called active by the depositor; ? = inconclusive; . = not tested or not shown.
SMILES,D2 antag,D2 ag-1,D2 PAM-1,D2 PAM-2,D2 ag-2
N#CC1C(=O)NC(=O)CC12CCCCC2 (centres undefined),.,.,.,-5,0
COc1ccc(NS(=O)(=O)c2ccc(N/N=C(\C)c3ccncc3)c([N+](=O)[O-])c2)cc1,79*,0,3,15,0
Cc1cccc(N2CCN(C(=O)CN3CCSc4ccccc43)CC2C)c1 (centres undefined),.,.,-25,.,.
CCn1c2ccccc2c2cc(/C=N/NC(=O)c3ccccc3C)ccc21,36*,-1,-4,-9,-6
O=C(COC(=O)CCNS(=O)(=O)c1ccc(Cl)cc1)NCc1ccccc1,.,.,.,-10,-2
CCn1cc(C(=O)N[C@@H](C)C(=O)OC)c(=O)c2cc3c(cc21)OCO3,44*,1,-4,-3,-4
COc1cccc(CNC(=O)c2cc3c(=O)n(Cc4cccnc4)ccc3nc2C)c1,.,-1,-4,.,.
COc1cccc(NC(=O)CSC2=Nc3ccccc3C3=NC(CC(=O)NCCc4ccccc4)C(=O)N23)c1 (centres undefined),.,0,5,.,.
CCN1CCCC1CNC(=O)c1cc([N+](=O)[O-])c(N(C)C)cc1OC (centres undefined),75*,0,-38,-4,-4
Cc1nc(NC(=O)CN2CCCCC2)sc1C(=O)N(C)C,7,0,3,-1,-1
CCCNC(=O)C1(C)CCN(C(=O)c2cc(F)cc(F)c2)C1 (centres undefined),.,.,.,-3,-4
Cc1cc(C)n(CCOc2nonc2N)n1,34*,1,-7,6,0
CC(C)(C)c1ccccc1OCCOCCN1CCCCCC1,31*,0,-27,-10,3
COc1ccc(C(C)=O)cc1CC(=O)Nc1ccccc1-c1ccccc1,-4,-1,31*,4,-6
Cc1ccc(OC(C)C(=O)Nc2ccccc2C(=O)N2CCN(C)CC2)cc1 (centres undefined),23,1,13,1,0
CCc1ccccc1NC(=O)CSC1=Nc2ccccc2C2=NC(Cc3ccccc3)C(=O)N12 (centres undefined),.,0,0,.,.
CCCOc1ccc(CNC(=O)c2oc3ccc4c(c3c2C)C(=O)CC(C)(CC)O4)cc1 (centres undefined),.,0,6,.,.
CN(C(=O)CS(=O)(=O)Cc1ccccc1Cl)c1ccccc1,3,0,-12,4,1
c1ccc(CNc2ccccn2)cc1,-6,0,-2,-14,1
CC1CCN(CCOCCOc2ccccc2-c2ccccc2)CC1,56*,0,-27,-45,-3
Cc1oc2c(CN3CCC(C)CC3)c(O)ccc2c(=O)c1-c1ccccc1,44*,-1,-4,-11,-4
O/C(=C\c1nc2ccccc2[nH]1)c1cccs1,10,0,-5,-2,-7
CC(=O)c1ccc(NC(=O)c2cccc(NC(=O)N3CCSc4ncccc43)c2)cc1,.,0,-5,.,.
COc1cc(O)c(C(CCN2CCOCC2)c2ccc(N(C)C)cc2)c(OC)c1 (centres undefined),-40,0,0,-10,-1
O=C(Cc1ccccc1)N1CCN(C(=O)c2cccs2)CC1,-5,1,9,-10,0
SMILES,D2 antag,D2 ag-1,D2 PAM-1,D2 PAM-2,D2 ag-2
O=C(NC1CCCCC1)C(c1ccncc1)N(C(=O)c1csnn1)c1ccc(F)cc1 (centres undefined),37*,1,-1,-14,-1
CC(=O)n1c2ccccc2c2nc(NC(C)C)sc21,-1,0,19,67*,-5
COc1cc(OC)cc(C(=O)O/N=C(\N)c2ccncc2)c1,-19,-1,9,111*,?
CN(C)S(=O)(=O)c1cccc(NC(=O)c2ccc(OC(F)(F)F)cc2)c1,46*,0,-24,-31,1
COC(=O)CC(=O)CSc1nc2cc(C(=O)NCC(C)C)ccc2c(=O)n1CCc1ccccc1,.,-1,9,.,.
COc1ccc(OCC(O)CNC(=O)Nc2cc(F)ccc2C)cc1 (centres undefined),38*,0,9,-32,-3
CCOC(=O)/C(=C/C=C1\Sc2cc(C)c(C)cc2N1CC)C(C)=O,29,84*,31*,-12,6
COc1ccccc1CO/N=C/NC(=O)c1c(OC)ccnc1Oc1ccc(F)cc1,37*,1,13,-3,-2
COc1cc(/C=C2/SC(=S)N(Cc3ccccc3)C2=O)cc(Cl)c1O,-12,72*,-21,-6,-2
O=C(Nc1cccc([N+](=O)[O-])c1)Nc1cnccn1,-1,38*,-2,-3,1
CCc1ccc(Oc2c(C(F)(F)F)oc3c(CN4CCN(C)CC4)c(O)ccc3c2=O)cc1,.,1,-29,.,.
Cc1cc2ccccc2c(=O)n1CC(=O)NCC(=O)N1CCN(c2ccccc2)CC1,64*,1,0,-7,-4
CCCN(CCC)C(=O)CSc1ncccc1C(=O)O,3,38*,-19,-17,0
CNc1nc2c3ccccc3n(C(C)=O)c2s1,6,0,-13,-12,-1
CCn1c(Cc2ccccc2)nnc1SCC(=O)NC(C)(C)C,8,0,8,-1,-2
CCc1ccc2[nH]c(=O)c(C(c3nnnn3Cc3ccc(OC)cc3)N3CCOCC3)cc2c1 (centres undefined),-6,0,3,-8,-3
Cc1cccc(-n2ncc(C(=O)N3CCN(Cc4ccccc4)CC3)c2C2CCN(C(=O)OC(C)(C)C)CC2)c1,.,.,-1,.,.
O=C(NCc1cccnc1)c1ccc(COc2ccccc2Br)cc1,53*,-2,-22,-11,5
O=C(Nc1ccc(F)c(Cl)c1)c1cc(C2CCCN(S(=O)(=O)c3cccc4cccnc34)C2)on1 (centres undefined),.,.,.,2,7
c1ccc(-c2noc(CN3CCN(c4ccccc4)CC3)n2)cc1,.,.,.,-3,3
Cc1ccc2cc3c(N)nn(C(=O)c4cccc(F)c4)c3nc2c1,.,-1,-2,.,.
CN1C2=C(C#N)C(c3ccccc3)(C(F)(F)F)NC(=O)N2c2ccccc21 (centres undefined),32*,0,13,6,2
CCOc1cc(C(=O)Nc2cc3c(cc2N2CCCC2)n(C)c(=O)c(=O)n3C)cc(OCC)c1OCC,.,0,2,.,.
Cc1ccccc1C(=O)N1CCC(C(=O)N2CCN(Cc3ccc4c(c3)OCO4)CC2)CC1,.,.,.,0,1
Cc1ccc(/C=N/Nc2nncc(-c3ccccc3)n2)o1,51*,0,-10,-3,-4
